In PubChem BioAssay (NCATS):
Records with an inconclusive call do not appear. Active and inactive are the calls of the source. Calls follow the shape of the dose curve; as a rule, active = well fitted curve in the direction sought with a large enough effect; inconclusive = small, poorly fitted or top-dose-only effect, or another doubt; inactive = no such curve, though single readings can be large; an effect the other way counts as inactive or inconclusive.

Assays:
[1] = Quantitative High-Throughput drug screen in 47 multiple myeloma cell lines against the NCATS MIPE library collection: FR4_PLB cell viability assay (AID 1918924; also: nearly all actives have a fitted effect of over 35% in size; also: potency is read from the fitted curve at half-maximal effect)
Outline: (§1)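 Myeloma cells (500 per well) were exposed to MIPE 4.0 compounds by pin transfer and incubated 48 hours at 37C, 5% CO2. Viability was read as ATP by CellTiter-Glo luminescence, normalised to DMSO (100%) and media-only (0%) wells.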

[2] = Quantitative High-Throughput drug screen in 47 multiple myeloma cell lines against the NCATS MIPE library collection: Delta47_JCRB cell viability assay (AID 1918925; also: nearly all actives have a fitted effect of over 45% in size; also: potency is read from the fitted curve at half-maximal effect)
Outline: (§2)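 Steps: seed 500 cells per well; pin-transfer MIPE 4.0 library; incubate 48 h at 37C, 5% CO2, humidified; add CellTiter-Glo, 5 min room temperature; read luminescence.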

[3] = Quantitative High-Throughput drug screen in 47 multiple myeloma cell lines against the NCATS MIPE library collection: EJM_DSMZ cell viability assay (AID 1918926; also: nearly all actives have a fitted effect of over 30% in size; also: potency is read from the fitted curve at half-maximal effect)
Outline: as §2

[4] = Quantitative High-Throughput drug screen in 47 multiple myeloma cell lines against the NCATS MIPE library collection: AMO1_DSMZ cell viability assay (AID 1918927; also: nearly all actives have a fitted effect of over 30% in size; also: potency is read from the fitted curve at half-maximal effect)
Outline: as §2

[5] = Quantitative High-Throughput drug screen in 47 multiple myeloma cell lines against the NCATS MIPE library collection: ARP1_JJKsccF8 cell viability assay (AID 1918928; also: nearly all actives have a fitted effect of over 40% in size; also: potency is read from the fitted curve at half-maximal effect)
Outline: (§3)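 500 cells/well; MIPE 4.0 library pinned in; 48 h, 37 °C, 5% CO2; CellTiter-Glo ATP luminescence. Controls: DMSO = 100% viability, medium only = 0%.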

[6] = Quantitative High-Throughput drug screen in 47 multiple myeloma cell lines against the NCATS MIPE library collection: ARD_JJKsccE7 cell viability assay (AID 1918929; also: potency is read from the fitted curve at half-maximal effect)
Outline: as §2

[7] = Quantitative High-Throughput drug screen in 47 multiple myeloma cell lines against the NCATS MIPE library collection: Karpas620_DSMZ cell viability assay (AID 1918959); also: nearly all actives have a fitted effect of over 30% in size; also: potency is read from the fitted curve at half-maximal effect
Outline: as §1

[8] = Quantitative High-Throughput drug screen in 47 multiple myeloma cell lines against the NCATS MIPE library collection: Karpas417_ECACC cell viability assay (AID 1918961); details: Karpas417 myeloma viability, CellTiter-Glo ATP luminescence, 48 h; viability (% of DMSO): at 45.8 µM (top of the series) unless noted; also: potency is read from the fitted curve at half-maximal effect
Outline: (§4)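 CellTiter-Glo ATP luminescence gave viability after 48 h compound treatment at 37C of 500 multiple myeloma cells per well. Normalisation used DMSO-only wells as 100% and media-only wells as 0% viability; primary qHTS of approved and investigational drugs.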

[9] = Quantitative High-Throughput drug screen in 47 multiple myeloma cell lines against the NCATS MIPE library collection: KHM11_PLB cell viability assay (AID 1918962); also: nearly all actives have a fitted effect of over 35% in size; also: potency is read from the fitted curve at half-maximal effect
Outline: as §1

[10] = Quantitative High-Throughput drug screen in 47 multiple myeloma cell lines against the NCATS MIPE library collection: JIM3_ECACC cell viability assay (AID 1918963; also: nearly all actives have a fitted effect of over 35% in size; also: potency is read from the fitted curve at half-maximal effect)
Outline: as §1

[11] = Quantitative High-Throughput drug screen in 47 multiple myeloma cell lines against the NCATS MIPE library collection: JJN3_DSMZ cell viability assay (AID 1918966; also: nearly all actives have a fitted effect of over 50% in size; also: potency is read from the fitted curve at half-maximal effect)
Outline: as §2

[12] = Quantitative High-Throughput drug screen in 47 multiple myeloma cell lines against the NCATS MIPE library collection: H1112_PLB cell viability assay (AID 1918967; also: nearly all actives have a fitted effect of over 30% in size; also: potency is read from the fitted curve at half-maximal effect)
Outline: as §2

[13] = Quantitative High-Throughput drug screen in 47 multiple myeloma cell lines against the NCATS MIPE library collection: Karpas25_ECACC cell viability assay (AID 1918968; also: nearly all actives have a fitted effect of over 35% in size; also: potency is read from the fitted curve at half-maximal effect)
Outline: as §2

[14] = Quantitative High-Throughput drug screen in 47 multiple myeloma cell lines against the NCATS MIPE library collection: KMS12BM_JCRB cell viability assay (AID 1918971); also: nearly all actives have a fitted effect of over 35% in size; also: potency is read from the fitted curve at half-maximal effect
Outline: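 Relative luminescence from CellTiter-Glo served as the viability signal, referenced to DMSO-treated (100%) and cell-free medium (0%) controls. Treatment lasted 48 hours at 37C with 500 cells per well.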

[15] = system: Nanoluciferase (engineered Oplophorus gracilirostris luciferase); test: Primary Nanoluciferase (NLuc) qHTS assay for identification of artifact compounds. (AID 1845222)
Outline: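 Luminescence from secreted NLuc (filtered, 1:55-diluted S16 cell medium) read 5 min after Nano-Glo substrate; compounds preincubated 15 min, RT. Hill fits of inhibition normalized to DMSO and no-enzyme.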

[16] = Primary redox qHTS assay for identification of artifact compounds. (AID 1845223)
Outline: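 Redox-cycling detection via DTT (250 uM final) oxidation coupled to Amplex Red (25 uM)/HRP (250 mU/mL) in HBSS. 15 min preincubation plus 30 min after DTT, room temperature. Ex/Em 525/598 nm; 4-parameter Hill fit against DMSO and 10 uM DA3003.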

[17] = Quantitative High-Throughput drug screen in 47 multiple myeloma cell lines against the NCATS MIPE library collection: INA6_PLB cell viability assay (AID 1918965; also: nearly all actives have a fitted effect of over 55% in size; also: potency is read from the fitted curve at half-maximal effect)
Outline: as §4

[18] = Quantitative High-Throughput drug screen in 47 multiple myeloma cell lines against the NCATS MIPE library collection: KMM1_JCRB cell viability assay (AID 1918960); also: nearly all actives have a fitted effect of over 30% in size; also: potency is read from the fitted curve at half-maximal effect
Outline: as §3

[19] = Quantitative High-Throughput drug screen in 47 multiple myeloma cell lines against the NCATS MIPE library collection: JIM1_ECACC cell viability assay (AID 1918964; also: potency is read from the fitted curve at half-maximal effect)
Outline: as §2

[20] = Quantitative High-Throughput drug screen in 47 multiple myeloma cell lines against the NCATS MIPE library collection: KMS27_JCRB cell viability assay (AID 1918970); also: nearly all actives have a fitted effect of over 30% in size; also: potency is read from the fitted curve at half-maximal effect
Outline: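 ATP-based viability (CellTiter-Glo luminescence) is measured in cells treated 48 h with approved and investigational drugs at 37 °C. Controls are DMSO-only wells for full viability and media-only wells for none.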

Measured: Potency

NNCCc1ccccc1
inactive: [2] | [3] | [6] | [8] | [9] | [10]
active: [1] 6.62 µM | [4] 18.7 µM | [5] 20.9 µM | [7] 16.6 µM | [11] 18.7 µM | [12] 0.059 µM | [13] 8.33 µM | [14] 14.8 µM

CCOc1cc(C(=O)Nc2ccc(Cl)c(-c3nc4ccccc4[nH]3)c2)cc(OCC)c1OCC
active: [2] 18.7 µM | [7] 13.2 µM | [9] 1.18 µM | [17] 11.8 µM | [13] 10.5 µM
inactive: [15] | [16]

Cn1cc(-c2ccc3nnc(C(F)(F)c4ccc5ncccc5c4)n3n2)cn1
active: [4] 13.2 µM | [9] 4.69 µM | [11] 0.0264 µM | [13] 18.7 µM | [14] 23.5 µM
inactive: [15] | [1] | [7] | [10]

CCCCNc1cc(C(=O)O)cc(S(N)(=O)=O)c1Oc1ccccc1
inactive: [1] | [2] | [3] | [4] | [5] | [7] | [18] | [10] | [17] | [11] | [14]

N#CC[C@H](C1CCCC1)n1cc(-c2ncnc3[nH]ccc23)cn1
inactive: [15] | [16] | [5] | [12]
active: [3] 7.43 µM | [4] 6.62 µM | [7] 5.26 µM | [10] 6.62 µM | [17] 0.372 µM | [11] 5.26 µM | [14] 23.5 µM

COc1cc(F)c(F)c(Nc2ccc(I)cc2F)c1NS(=O)(=O)C1(C[C@H](O)CO)CC1
inactive: [15] | [16] | [17]
active: [7] 20.9 µM | [8] 16.6 µM | [10] 18.7 µM | [19] 16.6 µM | [12] 14.8 µM | [13] 20.9 µM | [20] 16.6 µM

CCOC(=O)C1=C[C@]2(CC)CCCN3CCc4c(n1c1ccccc41)[C@@H]32
active: [1] 20.9 µM | [2] 10.5 µM | [3] 20.9 µM | [4] 16.6 µM | [5] 20.9 µM | [7] 23.5 µM | [18] 20.9 µM | [9] 9.35 µM | [10] 11.8 µM | [19] 11.8 µM | [17] 8.33 µM | [11] 18.7 µM | [12] 11.8 µM | [13] 9.35 µM | [20] 23.5 µM | [14] 14.8 µM

Cc1ccnc(NS(=O)(=O)c2ccc(NC(=O)Nc3ccc(S(=O)(=O)Nc4nccc(C)n4)cc3)cc2)n1
inactive: [16] | [5] | [12]
active: [4] 14.8 µM | [6] 23.5 µM | [7] 16.6 µM | [18] 14.8 µM | [19] 16.6 µM | [20] 20.9 µM | [14] 6.62 µM

CC(c1cc2ccccc2s1)N(O)C(N)=O (stereo not given)
not listed: [7] | [8] | [9] | [11] | [14] | [15] | [16]
inactive: all other assays above

CNC[C@H](O)c1cccc(O)c1
inactive: [1] | [2] | [3] | [4] | [5] | [6] | [10] | [17] | [12] | [20]
active: [18] 5.26 µM | [13] 4.69 µM

CC(C)(Sc1ccc(CCN(CCCCC2CCCCC2)C(=O)NC2CCCCC2)cc1)C(=O)O
inactive: [15] | [16] | [4] | [6] | [7] | [18] | [10] | [12] | [13] | [20]
active: [11] 18.7 µM

N[C@@H]1CONC1=O
not listed: [5] | [9] | [15] | [16]
inactive: all other assays above

Cc1ccc(N(CC2=NCCN2)c2cccc(O)c2)cc1
inactive: [2] | [3] | [9]
active: [1] 20.9 µM | [4] 23.5 µM | [5] 29.6 µM | [17] 13.2 µM | [12] 26.4 µM | [13] 4.69 µM | [20] 16.6 µM

COc1cccc2cc(-c3nc(C4CCC(C(=O)O)CC4)n4ncnc(N)c34)[nH]c12 (stereo not given)
active: [1] 0.187 µM | [2] 0.469 µM | [3] 0.187 µM | [4] 0.372 µM | [5] 0.662 µM | [7] 0.59 µM | [9] 0.118 µM | [17] 1.48 µM | [11] 1.05 µM | [12] 5.9 µM | [13] 0.662 µM | [14] 0.0743 µM
inactive: [15]

CS(=O)(=O)c1cccc(CNc2nc(Nc3ccc4c(c3)CCC(=O)N4)ncc2C(F)(F)F)c1
active: [2] 18.7 µM | [4] 9.35 µM | [6] 5.9 µM | [7] 4.69 µM | [18] 4.18 µM | [8] 2.64 µM | [9] 14.8 µM | [10] 18.7 µM | [17] 11.8 µM | [11] 16.6 µM | [13] 18.7 µM
inactive: [15]
